Hits are enriched below; roughly 2.4% of the tested compounds scored in any of these assays.
CHO-K1 Ca ag – counter-screen for M1 agonists: effect in parental CHO-K1 cells | Fluo-8 calcium fluorescence; scaled to maximal ATP response, vehicle zero | activation, % at 3 µM | 0.48% of 360,000 active; in the data active = activation above about 15%;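 note: untransfected CHO-K1 host cells lacking M1 receptor as counterscreen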
CHO-K1 Ca PAM – M1 PAM counterscreen hit in parental CHO-K1 cells. ATP EC20, Fluo-8 calcium fluorescence; 0% at ATP EC20, 100% at ATP max. activation, % at 3 µM. 0.02% of 360,000 active;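 active = activation above the run cutoff, the mean activation of all test compounds plus 3 SD, cut at about 40% in these data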;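 note: peak over basal fluorescence ratio in a 140 s read after ATP addition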
CHO-K1 Ca antag – nonselective inhibitor or artifact in parental CHO-K1 cells; ATP-induced calcium, Fluo-8 fluorescence; inhibition, % at 3 µM; 0.6% of 360,000 active;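 active = inhibition above a per-plate cutoff, the plate's mean sample inhibition plus 3 SD, cut at about 24% in these data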;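 note: 0% = DMSO plus EC80 ATP and 100% = DMSO alone without ATP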
CHRM1 PAM – positive allosteric modulators of human M1 muscarinic receptor. CHO-K1 hM1, Fluo-8 calcium fluorescence, ACh EC20; 0% = ACh EC20, 100% = maximal ACh. activation, % at 3 µM. 0.088% of 360,000 active. AID 588819; in the data active = activation above about 19%, passing the limit was not always enough
Target sequence (P11229 whole entry, looked up): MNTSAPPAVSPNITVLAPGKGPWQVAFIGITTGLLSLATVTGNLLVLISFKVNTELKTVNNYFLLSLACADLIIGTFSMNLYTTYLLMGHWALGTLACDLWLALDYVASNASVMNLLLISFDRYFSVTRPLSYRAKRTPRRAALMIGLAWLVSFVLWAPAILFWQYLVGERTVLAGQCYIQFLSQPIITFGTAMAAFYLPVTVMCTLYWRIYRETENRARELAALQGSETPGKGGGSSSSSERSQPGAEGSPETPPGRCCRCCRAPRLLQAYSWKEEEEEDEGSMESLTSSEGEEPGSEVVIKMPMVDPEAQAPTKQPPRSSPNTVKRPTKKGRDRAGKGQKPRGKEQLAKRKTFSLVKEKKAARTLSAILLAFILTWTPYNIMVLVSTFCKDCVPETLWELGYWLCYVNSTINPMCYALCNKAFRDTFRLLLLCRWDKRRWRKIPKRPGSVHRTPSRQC
M1 antag – antagonists of human M1 muscarinic receptor. inhibition, % at 3 µM. 1.3% of 360,000 active. AID 588852. P11229. CHO-K1 hM1, Fluo-8 calcium fluorescence, ACh EC80 antagonist;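 active = percent inhibition above its own plate's cutoff, namely the mean of that plate's compound wells plus 3 SD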;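 note: peak over basal fluorescence ratio during 140 s after agonist addition; 0% = ACh EC80 plus DMSO and 100% = DMSO alone without agonist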
M1 ag – human M1 muscarinic receptor agonism. P11229. CHO-K1 hM1, Fluo-8 calcium fluorescence, agonist mode; 0% DMSO, 100% acetylcholine EC100. 0.33% of 360,000 active. activation, % at 3 µM;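 active = activation above the run's mean compound activation plus 3 SD, cut at about 16% in these data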;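 note: peak over basal fluorescence ratio within a 140 s kinetic read after compound addition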
* marks the source's active call; other numbers are inactive results.

SMILES | CHO-K1 Ca ag | CHO-K1 Ca PAM | CHO-K1 Ca antag | CHRM1 PAM | M1 antag | M1 ag
O=C(COC(=O)CNC(=O)c1ccco1)NCCN1C(=O)CSC1=O | 0 | -6 | 31* | 5 | 2 | -2
Cc1c2cnn(CC(=O)NCCCN3CCCCC3)c(=O)c2c(C)n1Cc1ccccc1 | 0 | 1 | 2 | -7 | 7 | -12
CN(C)C(=O)c1ccc(NC(=O)c2ccccc2SCC(=O)N2CCCC2)cc1 | 3 | 11 | 7 | -1 | 6 | -4
CC1=[N+](C)c2c(ccc3cccnc23)C1(C)C | 16* | -9 | 34* | -19 | 29 | -10
COc1ccc(NC(=O)C2CCCCN2S(=O)(=O)c2ccc(F)cc2)c(OC)c1 (stereo not given) | 0 | -4 | 27* | 9 | -3 | -2
COc1ccc(C2c3ccc4ccccc4c3Oc3ncn(Cc4ccco4)c(=N)c32)cc1OC (stereo not given) | 0 | -14 | 26* | -12 | 9 | -8
COc1ccccc1CCNCc1ccc(OC)c(OCc2ccccc2)c1 | 20* | -6 | -17 | -24 | 34* | 7
CCOC(=O)C1CCCN(c2c(C(=O)c3ccccc3)cnc3ccccc23)C1 (stereo not given) | 4 | 9 | 14 | -23 | 30* | 38*
O=C(C[n+]1cc(-c2ccc(F)cc2)n2c1CCC2)N1c2ccccc2Sc2ccccc21 | 1 | 27 | -12 | -25 | 96* | -7
COc1ccc(Cl)cc1CC=NNC(=O)c1cccc(C)c1O | 0 | 12 | -7 | 2 | -14 | -1
COc1ccc(CN2C(=O)C(CC(=O)NCCCCc3ccccc3)CC(C(=O)N(C)C)=C2C)cc1 (stereo not given) | -1 | 17 | -8 | -17 | -9 | 53*
O=C1CSC(c2ccc([N+](=O)[O-])cc2)N1CCN1CCCCC1 (stereo not given) | 1 | 12 | -21 | 3 | -8 | 19*
Cc1ccc(OCC(=O)c2cc(C)n(CC(F)(F)F)c2C)c([N+](=O)[O-])n1 | 3 | -2 | -7 | 8 | -4 | 1
COc1cc(/C=N/n2c(=S)[nH]nc(C)c2=O)cc([N+](=O)[O-])c1O | 5 | -6 | 25* | -8 | 16 | -5
O=C(CN(Cc1ccccc1F)S(=O)(=O)c1ccc(Cl)cc1)NCCCO | 0 | 15 | -4 | 4 | -12 | -2
OC(c1cc(C(F)(F)F)nc2c(Cl)cc(Cl)cc12)C1CCCCN1 (stereo not given) | 18* | 15 | -1 | 7 | -8 | 3
C[C@]12CCC(=O)C=C1CC[C@@H]1[C@@H]2CC[C@@]2(C)[C@H]1CC[C@@]21CCC(=O)O1 | 4 | -7 | -9 | -21 | 31* | -8
COc1ccc(C2N(c3cc(Cl)ccc3OC)C(=O)C3CCCN32)cc1OC (stereo not given) | 0 | 8 | -7 | 2 | -12 | -7
O=C1COc2ccc(S(=O)(=O)CCC(=O)N3CCN(c4ccccc4)CC3)cc2N1 | 1 | 24 | -11 | 9 | -12 | -1
O=C(O)C1CC=CCC1C(=O)Nc1ccccc1 (stereo not given) | 0 | -6 | 25* | 9 | -5 | -2
CC(C)NC(=O)N(C)C[C@H]1Oc2ccc(NC(=O)C3CC3)cc2C(=O)N([C@H](C)CO)C[C@@H]1C | 0 | -14 | 5 | 9 | 7 | 9
CC(O)CSc1nc2c(c(=O)n(C)c(=O)n2C)n1CCCc1ccccc1 (stereo not given) | 1 | 20 | 2 | 24* | -29 | 0
COc1ccccc1C(CNC(=O)c1cccc(NS(=O)(=O)c2ccc(C)c(F)c2)c1)N1CCCC1 (stereo not given) | 1 | -11 | -8 | -26 | 84* | -8
COCCNC(=O)C1Cc2c(ccc3ccccc23)O1 (stereo not given) | 2 | 19 | -11 | 9 | -9 | -3
O=C(O)/C=C/C(=O)Nc1ccc(Oc2ccccc2)cc1 | 1 | 21 | -13 | 8 | -21 | -5
SMILES | CHO-K1 Ca ag | CHO-K1 Ca PAM | CHO-K1 Ca antag | CHRM1 PAM | M1 antag | M1 ag
CCCn1ncc(CN2CCC(CO)(Cc3ccc(OC)cc3)CC2)c1C | 0 | 8 | -7 | -32 | 42* | -14
CCOC(=O)c1cc2n(n1)C(C(F)(F)C(F)(F)F)CC(C)N2 (stereo not given) | 0 | 12 | -2 | 19 | -33 | 17*
CN(C)C(CNC(=O)C1CCN(S(=O)(=O)c2ccccc2C(F)(F)F)CC1)Cc1ccccc1 (stereo not given) | 2 | 9 | 8 | 2 | 0 | -8
CN(CC(=O)Nc1cccc(S(=O)(=O)N2CCOCC2)c1)CC(=O)Nc1ccc(Cl)c(C(F)(F)F)c1 | 6 | -25 | 7 | -14 | 42* | -2
Cn1c(=O)c2[nH]c(CCCCc3nc4ccccc4[nH]3)nc2n(C)c1=O | 0 | -7 | -7 | 6 | -13 | -6
Cc1ccc(-c2cc(C(=O)NCc3cccs3)no2)cc1 | 0 | 7 | -3 | 1 | 2 | -6
CCOC(=O)C(Cc1ccc(O)cc1)NC(=O)CCc1c[nH]c2ccccc12 (stereo not given) | 11 | 4 | -5 | 0 | -3 | 21*
O=C(O)CNC(=O)C1(NC(=O)OCc2ccccc2)CCCC1 | 1 | 15 | -15 | 5 | -11 | 0
O=C(c1cc(-c2ccccc2)n[nH]1)N1CCc2c([nH]c3ccccc23)C1c1ccccn1 (stereo not given) | 1 | 6 | -3 | 13 | -13 | -8
O=C(N=C1SC2CS(=O)(=O)CC2N1c1ccc(Br)cc1)C1CCCO1 (stereo not given) | 0 | -21 | -3 | -4 | 2 | 0
Cc1ccc(C)c(S(=O)(=O)NCC(=O)Nc2ccc3c(c2)OCO3)c1 | 4 | 16 | -13 | 12 | -14 | -1
Cc1ccc(C)c(S(=O)(=O)N2CCCOC2CNC(=O)C(=O)NCc2ccccn2)c1 (stereo not given) | 1 | -5 | 0 | -4 | 6 | -4
CCOC(=O)C1CCCN(Cc2ccc(O)c(OC)c2)C1 (stereo not given) | 0 | 8 | -8 | 0 | 1 | 23*
COc1ccccc1N1CCN(/N=C\c2sccc2C)CC1 | 20* | 11 | 3 | 4 | 5 | -3
CCCC(=O)Nc1ccc2c(c1)nc(CCN1CCN(c3ccccn3)CC1)n2C | 0 | -10 | 8 | -21 | 26 | -7
COCc1cc(=O)[nH]c(SCCS(=O)(=O)c2ccc(Cl)cc2Cl)n1 | 0 | 12 | 1 | 13 | -21 | -3
CCOc1ccccc1CNC(=O)C1CCN(S(=O)(=O)N2CCC(C)CC2)CC1 | 2 | 4 | 1 | -3 | 2 | -3
COc1cc(/C=N/Nc2nc(Nc3ccccc3)nc(-n3nc(C)cc3C)n2)cc(OC)c1OC | 5 | 7 | 6 | -18 | 26* | -5
CC(=O)OCCCCCCCCCCC[N+]1(C)CCCCC1 | 0 | 5 | -6 | -23 | 65* | -6
CNc1oc(-c2ccc(Cl)cc2)nc1P(=O)(c1ccccc1)c1ccccc1 | 0 | 49* | -14 | 5 | 11 | 0

Bioassay records (PubChem BioAssay)
